Bioassay records deposited in PubChem BioAssay by National Center for Advancing Translational Sciences (NCATS).
HT1080-NT tox – qHTS for induction of synthetic lethality in tumor cells producing 2HG: qHTS for the HT-1080-NT fibrosarcoma cell line | HT-1080-NT fibrosarcoma viability, CellTiter-Glo ATP luminescence, 48 h | Potency, µM (highest dose often 46.1 µM), for inactives: at the highest dose activity, negative = less viability, actives largely listed as cytotoxic | hit rate 1.6% among 360,000;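 also: NT is the 2HG producing partner of a matched IDH1 knockdown line; potency is read from the fitted curve at half-maximal effect; 0% = DMSO-treated cells and -100% = media-only wells without cells; nearly all actives have a fitted effect of over 55% in size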
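Fibrosarcoma NT cells, 750 per well in 5% FBS RPMI, were exposed to compound for 48 hours. Viability: CellTiter-Glo luminescence.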
TDP1 cell CPT – qHTS for Inhibitors of human tyrosyl-DNA phosphodiesterase 1 (TDP1): qHTS in cells in presence of CPT; chicken DT40 Tdp1-/-;hTDP1 cells + 20 nM CPT, ATP luminescence, 48 h; Potency, µM (top dose mostly 46.2 µM), for inactives: at the top dose activity change, negative = growth inhibition, most hits filed as inhibitors; hit rate 12% among 420,000; also: potency is read from the fitted curve at half-maximal effect; nearly all actives have a fitted effect of over 55% in size
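Chicken DT40 Tdp1-/- cells stably complemented with human TDP1 were seeded at 400 cells/well in medium containing 20 nM camptothecin, exposed to pin-transferred compounds, and grown at 37 °C for at least 48 hr. Viability was read as ATP luminescence.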
TDP1 cell noCPT – qHTS for Inhibitors of human tyrosyl-DNA phosphodiesterase 1 (TDP1): qHTS in cells in absence of CPT | DT40 Tdp1-/- hTDP1 cells, no CPT, ATP luminescence, 48 h | Potency, µM (top dose mostly 46.2 µM), for inactives: at the highest dose activity change, negative = growth inhibition, hits mostly inhibitors | hit rate 15% among 420,000 | AID 686978, 2013; also: potency is read from the fitted curve at half-maximal effect; nearly all actives have a fitted effect of over 55% in size
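Cells were dispensed at 400 per well, compounds added by pin tool, plates incubated ≥48 hr at 37 °C, then CellTiter-Glo added for 30 min at room temperature before luminescence reading. Line: DT40 Tdp1-/- complemented with hTDP1; camptothecin omitted.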
IL-1B inflam inh – qHTS for Inhibitors of Inflammasome Signaling: IL-1-beta AlphaLISA Primary Screen | THP-1 LPS/ATP IL-1B secretion, AlphaLISA, 16 h; active compounds read low | activity change, % at 57.5 µM | AID 743279, 2014 | hit rate 4.7% among 360,000; in the data active = activity change below about -50%; inconclusive = mostly about -30% to -49%
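Secreted IL-1B measured by AlphaLISA bead assay after 16 h compound exposure of THP-1 cells; compounds (final up to 57.5 uM) added 1 h before LPS (250 ng/mL) and ATP (1.25 mM) stimulation; lower signal means less secretion.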
HT1080 IDH1KD tx – qHTS for induction of synthetic lethality in tumor cells producing 2HG: qHTS for the HT-1080-IDH1KD cell line; hit rate 2% among 360,000; HT-1080 IDH1 knockdown viability, ATP luminescence, 48 h; Potency, µM (top dose mostly 46.1 µM), for inactives: top-dose activity, negative = toxicity, actives largely listed as cytotoxic; AID 686971, 2013;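 also: potency is read from the fitted curve at half-maximal effect; 0% = DMSO wells and -100% = cell-free medium wells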
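In this qHTS, HT-1080 cells depleted of IDH1 are exposed for 48 h at 37 °C to compound titrations. Toxicity is scored from CellTiter-Glo luminescence, with DMSO as full viability and medium alone as none.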
ELG1 DNA repair – qHTS screen for small molecules that inhibit ELG1-dependent DNA repair in human embryonic kidney (HEK293T) cells expressing luciferase-tagged ELG1; hit rate 2.3% among 330,000; HEK293T ELG1-luciferase reporter, luminescence, 16 h; DNA damage induced by 5-fluorouridine; Potency, µM (series often up to 46.1 µM), for inactives: at the top dose activity change, negative = inhibition, usual class: inhibitors; also: potency is read from the fitted curve at half-maximal effect; nearly all actives have a fitted effect of over 55% in size
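Cells (2,000 per well) received 5-fluorouridine plus test compound or DMSO and were incubated 16 hr at 37 °C, 5% CO2. Luciferase activity was read by luminescence 30 min after ONE-Glo addition; signal suppression marked inhibition of damage-induced ELG1 function.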
Starred values were filed as active, the others as inactive; ? = inconclusive; nt = no result given. An excerpt weighted towards active compounds, which were near 19% of everything screened. Unless noted, calls follow the shape of the dose curve; as a rule, active = well fitted curve in the direction sought with a large enough effect; inconclusive = small, poorly fitted or top-dose-only effect, or another doubt; inactive = no such curve, though single readings can be large; an effect the other way counts as inactive or inconclusive. Unless noted, % is scaled to controls: 0 for no effect and ±100 for the full control effect.

SMILES	HT1080-NT tox	TDP1 cell CPT	TDP1 cell noCPT	IL-1B inflam inh	HT1080 IDH1KD tx	ELG1 DNA repair
Cc1ccc(NC(=O)CSc2ccc3c(c2)OCCO3)c(O)c1	8.4%	18.4µM*	?	0.4	-4.3%	4.1%
COc1ccc(NC(=O)C2Cc3c(-c4ccc(NC(C)=O)cc4)ccnc3O2)cc1OC (configuration not stated)	-20.9%	?	?	-29.8	-25.0%	nt
COc1ccc(-c2nc(-c3cccc(C)c3)nc(N3CCN(C)CC3)c2C#N)cc1	0.1%	14.6µM*	16.4µM*	-20.2	-0.3%	-10.1%
O=C(CSCc1ccccc1)N=Nc1c(O)[nH]c2ccccc12	-1.8%	-2.4%	-28.1%	-3.2	-11.9%	?
O=C(N/N=C/c1cc(Cl)ccc1O)c1cccnc1	?	0.92µM*	1.03µM*	234.0	?	?
CCOC(=O)C1CCN(C(=O)Nc2ccc3nc(-c4ccco4)c(-c4ccco4)nc3c2)CC1	-3.3%	?	18.4µM*	-11.0	-2.6%	?
COc1ccc(NC(=O)CSCC(=O)N(C)Cc2cccc(OC)c2OC)cc1	-11.3%	?	?	14.2	-0.9%	-9.8%
Cc1[nH]n2c(=O)cc(-c3ccc([N+](=O)[O-])cc3)nc2c1-c1ccccc1	16.4µM*	11.6µM*	7.31µM*	37.4	16.4µM*	nt
CC(C)C[C@@H](CO)N1CCN(Cc2cccnc2)CCC1=O	11.5%	?	10.6%	19.1	-5.6%	?
CCC(c1nnnn1Cc1ccccc1)N(Cc1ccccc1)Cc1cc2cc(C)ccc2[nH]c1=O (configuration not stated)	nt	11.2µM*	?	nt	nt	nt
CC(=O)NNC(=O)CN1C(=O)/C(=C/c2ccccc2)SC1=S	6.3%	-9.0%	17.9%	-13.0	11.6%	1.5%
N#C[C@@H]1C[C@@H]2C[C@@H]2N1C(=O)[C@@H](N)C12CC3CC(CC(O)(C3)C1)C2	nt	-24.1%	-15.4%	nt	nt	nt
COC(=O)[C@@]12C[C@@H](CC(=O)NCC34CC5CC(CC(C5)C3)C4)C(=O)N(Cc3ccccc3)C1=CCC(C)(C)C2	?	?	20.6µM*	-28.9	?	nt
CC1CCN(CCn2c(=S)[nH]c3ccccc3c2=O)CC1	11.5%	36.0%	0.9%	-3.6	0.6%	8.2%
CCOC(=O)c1sc(NC(=O)c2ccc3nc[nH]c3c2)nc1C	0.9%	?	8.2µM*	-9.4	?	?
CC(=O)c1c(C)[nH]c(C(=O)COC(=O)C2(C)CC2(Cl)Cl)c1C (configuration not stated)	-5.4%	18.4µM*	20.6µM*	0.0	-0.6%	?
COCC(=O)N1CCC2(CC1)CN(c1ccc(-c3ccccc3)cc1)C2	nt	8.2µM*	5.8µM*	nt	nt	nt
O=C(Nc1ccc(Cl)cc1)Nc1cccc2nsnc12	-4.8%	?	29.1µM*	?	-3.4%	?
O=C(NCc1ccccn1)c1ccc2c(=O)n3nc(Nc4ccccc4)sc3nc2c1	?	?	0.4%	-15.1	?	?
COc1ccc(NC(=O)CC(C(=O)O)C(C)c2ccccc2)cc1 (configuration not stated)	4.9%	42.7%	11.4%	0.5	7.0%	6.8%
COc1ccc(-c2nc3c(Cl)cc(C(F)(F)F)cn3c2Cc2ccccc2C(F)(F)F)cc1OC	10.2%	-4.4%	-17.7%	17.6	15.2%	nt
C/C(=N\Nc1ncc(Br)cn1)c1cccc([N+](=O)[O-])c1	23.4%	-16.3%	13.1%	-73.1*	17.5%	1.9%
CCCCN(CCCC)CCCN1CC(=O)N2[C@@H](Cc3c([nH]c4ccccc34)C2(C)C)C1=O	5.2%	?	-14.5%	-73.5*	2.0%	5.9%
CCOC(=O)c1sc(NC(=O)CN2CCN(c3ccccc3)CC2)nc1C	-12.4%	6.6%	?	3.0	-7.0%	?
CCOC(=O)N1CCN(C(=O)c2c(N)no[n+]2[O-])CC1	nt	nt	nt	nt	nt	9.6%
SMILES	HT1080-NT tox	TDP1 cell CPT	TDP1 cell noCPT	IL-1B inflam inh	HT1080 IDH1KD tx	ELG1 DNA repair
COc1ccc(CCNC(=O)c2ccc(CNS(=O)(=O)c3ccc(C(C)(C)C)cc3)cc2)cc1OC	-7.1%	?	?	-9.4	12.9%	0.8%
Cc1ccc(Nc2c(-c3cccnc3)nc3ccc(Br)cn23)cc1	0.0%	?	?	3.1	7.9%	-4.5%
COc1cccc(C(=O)Nc2ccc(-c3nnc(-c4ccco4)o3)cc2)c1	-16.3%	?	10.3µM*	-19.0	?	-10.2%
CN(Cc1ccco1)c1ncncc1-c1ccccc1C(F)(F)F	nt	11.9%	3.7%	nt	nt	nt
NC(Cc1ccccc1)c1csc(Nc2ccc(C(=O)NCCCO)cn2)n1 (configuration not stated)	-4.5%	?	?	-4.2	15.3%	nt
CC(C)(C)CC(C)(C)N=C1NS(=O)(=O)c2cc([N+](=O)[O-])ccc21	-7.0%	?	14.6µM*	-13.9	-4.4%	?
O=C(NNc1ccccc1C(F)(F)F)c1sccc1Cl	3.6%	?	?	nt	1.6%	nt
CC(OC(=O)c1ccc2c(c1)S(=O)(=O)c1ccccc1C2=O)C(N)=O (configuration not stated)	15.9%	-16.0%	-11.1%	40.5	0.0%	3.6%
O=C(CCCN1C(=O)/C(=C/c2cccs2)SC1=S)Nc1cccnc1	-1.6%	9.0%	-4.8%	-5.9	-14.7%	8.4%
CC1(C(=O)Nc2cccc3ccccc23)CCN1C(=O)C1(c2ccccc2)CCCC1 (configuration not stated)	-4.5%	?	18.4µM*	18.4	-18.8%	nt
CN(C)CCCN(C(=O)c1ccc(S(=O)(=O)N(C)C2CCCCC2)cc1)c1nc2ccc(F)cc2s1	?	16.4µM*	?	-97.5*	?	24.1%
COc1ccc(OC)c(Nc2nc3ccc(C)cc3n3cnnc23)c1	8.2%	16.4µM*	?	16.0	14.4%	8.2µM*
Cc1cc(/C=C2/NC(=O)NC2=O)c(C)n1-c1ccccn1	-4.8%	-4.9%	-9.8%	42.1	1.9%	?
